Source: PubChem BioAssay (EPA / NIEHS)
Active and inactive are the calls of the source. The calls were made as follows: active = hit-call score of the fitted dose curve at least 0.9, where 1 is the maximum; inactive = score below 0.9.

Experiments:
[1] = APR_HepG2_CellCycleArrest_1hr: Apredica 1-hour HepG2 Assay for Cell Cycle Arrest (AID 2282666); details: high-content imaging, actives raise or lower the signal
In short: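 HepG2 cells exposed for 1 h to 0.39–200 uM compound (0.5% DMSO). Fixed, Hoechst-stained nuclei imaged by ArrayScan; DNA content quantified by Cell Cycle analysis; bidirectional fit against DMSO.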

[2] = APR_HepG2_CellLoss_1hr: Apredica 1-hour HepG2 Assay for Cell Loss (AID 2282668); details: high-content imaging;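 also: curves fitted both ways against DMSO so gain or loss of cells counts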
In short: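 HepG2 cells were treated for 1 h with compound at 0.39–200 uM, in duplicate, in 0.5% DMSO. After formaldehyde fixation, Hoechst 33342-stained nuclei were imaged on an ArrayScan to count cells. Data were fitted bidirectionally versus DMSO.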

[3] = APR_HepG2_MicrotubuleCSK_1hr: Apredica 1-hour HepG2 Assay for Microtubule CSK Stabilty (AID 2282669); details: HepG2 microtubule cytoskeleton imaging, actives raise or lower the signal
In short: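 HepG2 cells exposed 1 h to 0.39–200 uM compound (0.5% DMSO, duplicates), then formaldehyde-fixed, permeabilized and immunostained for alpha-tubulin with Hoechst nuclei. Imaged by ArrayScan high-content analysis; bidirectional fit versus DMSO.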

[4] = APR_HepG2_NuclearSize_1hr: Apredica 1-hour HepG2 Assay for Nuclear Size (AID 2282670); details: high-content imaging, actives raise or lower the signal
In short: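 HepG2 cells dosed 1 hr with 0.39–200 uM compound (0.5% DMSO), formaldehyde-fixed, Hoechst 33342-stained and imaged at 20x; nuclear diameter from nuclear stain, fitted bidirectionally against DMSO.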

[5] = APR_HepG2_p53Act_1hr: Apredica 1-hour HepG2 Assay for p53 Activation (AID 2282671); details: high-content imaging, actives raise or lower the signal
In short: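 HepG2 cells treated 1 h with compound at 0.39–200 uM (10 concentrations, duplicate) in 0.5% DMSO. Formaldehyde-fixed, permeabilised cells immunostained for p53 with Hoechst 33342; high-content imaging, bidirectional fit versus DMSO.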

[6] = APR_HepG2_MitoticArrest_1hr: Apredica 1-hour HepG2 Assay for Mitotic Arrest (AID 2282672); details: high-content imaging, actives raise or lower the signal
In short: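 HepG2 cells exposed 1 hr to compounds at 0.39–200 uM (0.5% v/v DMSO final), then fixed in 3.7% formaldehyde and immunostained for phospho-histone H3 with Hoechst 33342. Mitotic arrest scored by automated fluorescence imaging, fitted bidirectionally versus DMSO.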

[7] = APR_HepG2_MitoMass_1hr: Apredica 1-hour HepG2 Assay for Mitochondrial Mass (AID 2282674); details: high-content imaging, actives raise or lower the signal
In short: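 HepG2 cells dosed 1 hr with 0.39-200 uM compound (0.5% DMSO), duplicate wells. Mitochondria stained with 250 nM MitoTracker Red CMXRos for 30 min before formaldehyde fixation, imaged at 20x by ArrayScan; bidirectional fit versus DMSO.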

[8] = APR_HepG2_MitoMembPot_1hr: Apredica 1-hour HepG2 Assay for Mitochondrial Membrane Potential (AID 2282675); details: imaging, actives raise or lower the signal
In short: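 HepG2 cells dosed 1 hour with 0.39–200 uM compound in duplicate, 0.5% DMSO final. MitoTracker Red CMXRos (250 nM, 30 min) loaded before formaldehyde fixation; fluorescence quantified by high-content imaging, bidirectional fitting versus DMSO.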

[9] = APR_HepG2_StressKinase_1hr: Apredica 1-hour HepG2 Assay for Stress Kinase (AID 2282906); details: HepG2 stress kinase (phospho-c-Jun) imaging, actives raise or lower the signal
In short: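 HepG2 cells dosed 0.39-200 uM (0.5% DMSO) for 1 h, then formaldehyde-fixed. Stress kinase read by phospho-c-Jun immunofluorescence using high-content imaging; bidirectional fit vs DMSO.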

[10] = APR_HepG2_NuclearSize_24hr: Apredica 24-hour HepG2 Assay for Nuclear Size (AID 2282907); details: high-content imaging, actives raise or lower the signal
In short: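 HepG2, 24 hr dosing, 10-pt 0.39–200 uM, duplicates, 0.5% DMSO final; 3.7% formaldehyde fix, 0.5% Triton X-100; Hoechst 33342 nuclear stain; ArrayScan HCS, Cell Cycle analysis → nuclear size; bidirectional fit vs DMSO.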

[11] = APR_HepG2_CellLoss_24hr: Apredica 24-hour HepG2 Assay for Cell Loss (AID 2282908); details: high-content imaging;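 as to AC50: fit in both directions so a hit may be cell loss or gain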
In short: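 10-pt dose, 0.39–200 uM, n=2/plate; DMSO 0.5% v/v final as negative control. Fix 3.7% formaldehyde 30 min RT, permeabilize 0.5% Triton X-100, stain Hoechst 33342 2 ug/mL, image 20x. Nuclear count, bidirectional fit vs DMSO.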

[12] = APR_HepG2_MicrotubuleCSK_24hr: Apredica 24-hour HepG2 Assay for Microtubule CSK Stabilty (AID 2282909); details: HepG2 microtubule cytoskeleton imaging, actives raise or lower the signal
In short: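 Human liver HepG2, 24 h dosing, 0.39–200 uM ×10 conc, dup, 0.5% DMSO. 3.7% formaldehyde fix, 0.5% Triton perm, anti-alpha-tubulin (1:200)/Cy5 secondary + Hoechst. HCS imaging, 6 fields/well; gain/loss fit vs DMSO.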

[13] = APR_HepG2_MitoticArrest_24hr: Apredica 24-hour HepG2 Assay for Mitotic Arrest (AID 2282910); details: high-content imaging, actives raise or lower the signal
In short: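 HepG2 cells, 24 h exposure at 0.39-200 uM (10 concentrations, duplicate, 0.5% DMSO). Fixed, stained for phospho-histone H3 with Hoechst; imaged by high-content microscopy, bidirectional fit versus DMSO.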

[14] = APR_HepG2_MitoMembPot_24hr: Apredica 24-hour HepG2 Assay for Mitochondrial Membrane Potential (AID 2282911); details: imaging, actives raise or lower the signal
In short: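 HepG2 cells exposed 24 h to 0.39–200 uM compounds in duplicate, 0.5% v/v DMSO final. MitoTracker Red CMXRos 250 nM loaded 30 min before formaldehyde fixation; high-content imaging at 20x, bidirectional fit versus DMSO.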

[15] = APR_HepG2_MitoMass_24hr: Apredica 24-hour HepG2 Assay for Mitochondrial Mass (AID 2282912); details: high-content imaging, actives raise or lower the signal
In short: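 Mitochondrial mass is read as MitoTracker Red fluorescence intensity from automated imaging, with bidirectional curve fitting relative to DMSO. HepG2 cells received compound (0.39–200 uM, 0.5% DMSO final) for 24 hr and were dye-loaded (250 nM, 30 min) before formaldehyde fixation.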

[16] = APR_HepG2_p53Act_24hr: Apredica 24-hour HepG2 Assay for p53 Activation (AID 2282913); details: high-content imaging, actives raise or lower the signal;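 also: p53 protein immunofluorescence averaged per cell in HepG2 with Hoechst nuclei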
In short: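 HepG2 cells exposed 24 h to compounds at 0.39–200 uM in duplicate, 0.5% v/v DMSO final; fixed, permeabilized, stained with anti-p53 antibody and Hoechst 33342; fluorescence imaging; bidirectional curve fit versus DMSO.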

[17] = APR_HepG2_CellCycleArrest_72hr: Apredica 72-hour HepG2 Assay for Cell Cycle Arrest (AID 2282914); details: high-content imaging, actives raise or lower the signal
In short: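 HepG2 cells exposed 72 h in duplicate to 0.39–200 uM compound, 0.5% DMSO final. Formaldehyde-fixed, Hoechst 33342-stained nuclei imaged at 20x, six fields per well; DNA content per valid cell quantified by cell-cycle image analysis, bidirectional fit versus DMSO.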

[18] = APR_HepG2_CellLoss_72hr: Apredica 72-hour HepG2 Assay for Cell Loss (AID 2282915); details: high-content imaging
In short: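 HepG2 cells exposed 72 h to compound at 0.39–200 uM (10 concentrations, duplicate) in 0.5% DMSO. Fixed with 3.7% formaldehyde and Hoechst 33342-stained. Imaged at 20x; nuclear count gives cell number, fitted bidirectionally versus DMSO.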

[19] = APR_HepG2_P-H2AX_1hr: Apredica 1-hour HepG2 Assay for H2AX Phosphorylation (AID 2282673); details: high-content imaging, actives raise or lower the signal
In short: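 HepG2 dosed 1 hr at 0.39-200 uM (0.5% DMSO final), duplicate. Fixed in 3.7% formaldehyde, Triton permeabilized, immunostained for phospho-histone H2A.x (1:200) with Hoechst 33342; ArrayScan 20x imaging, bidirectional fit vs DMSO.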

[20] = APR_HepG2_CellCycleArrest_24hr: Apredica 24-hour HepG2 Assay for Cell Cycle Arrest (AID 2282905); details: imaging, actives raise or lower the signal;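 also: cell cycle arrest scored as ratio of 2N to 4N nuclear DNA content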
In short: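 HepG2, 24 hr dosing, 10-pt 0.39–200 uM in duplicate, 0.5% DMSO. Fixed 3.7% formaldehyde, permeabilized 0.5% Triton X-100, Hoechst 33342 2 ug/mL. Imaged 20x; nuclear DNA content quantified; bidirectional fit vs DMSO.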

Measured: AC50

Nc1nc(N)nc(NC2CC2)n1
not listed: [19] | [20]
inactive: all other assays above

CC(C)=CC1C(C(=O)OCN2C(=O)C3=C(CCCC3)C2=O)C1(C)C (centres undefined)
active: [11] 109 µM | [12] 105 µM | [18] 100 µM
not listed: [4] | [7] | [8] | [20]
inactive: all other assays above

Cc1cc(C2CC2)nc(Nc2ccccc2)n1
active: [11] 60.5 µM | [12] 98.6 µM | [18] 75.7 µM
not listed: [3] | [7] | [8]
inactive: all other assays above

FC(F)C(F)(F)OCC(Cn1cncn1)c1ccc(Cl)cc1Cl (centres undefined)
active: [11] 48.7 µM | [12] 103 µM | [17] 75.8 µM | [18] 99.9 µM
not listed: [4] | [7] | [10] | [19]
inactive: all other assays above

CN(C)C(=O)Nc1cccc(C(F)(F)F)c1
not listed: [7] | [8]
inactive: all other assays above

CSc1nnc(C(C)(C)C)c(=O)n1N
not listed: [7] | [20]
inactive: all other assays above

C#CC(C)(C)NC(=O)c1cc(Cl)cc(Cl)c1
active: [18] 69.1 µM
not listed: [8] | [10] | [19] | [20]
inactive: all other assays above

CC1(C(=O)Nc2ccc(O)c(Cl)c2Cl)CCCCC1
active: [12] 94 µM | [18] 71.2 µM
not listed: [4] | [7] | [8] | [19] | [20]
inactive: all other assays above

CCNc1nc(Cl)nc(NC(C)(C)C#N)n1
not listed: [7] | [8] | [10] | [19]
inactive: all other assays above

CON=C(C(=O)OC)c1ccccc1CON=C(C)c1cccc(C(F)(F)F)c1
active: [14] 1.07 µM | [18] 3.36 µM
not listed: [4] | [7] | [10] | [19] | [20]
inactive: all other assays above

CN(C)NC(=O)CCC(=O)O
not listed: [7] | [10] | [20]
inactive: all other assays above

CCCCOC(=O)c1ccccc1C(=O)O
not listed: [4] | [20]
inactive: all other assays above

C[Si](Cn1cncn1)(c1ccc(F)cc1)c1ccc(F)cc1
active: [18] 57.8 µM
not listed: [3] | [7] | [20]
inactive: all other assays above

CC1=NNC(=O)N(/N=C/c2cccnc2)C1
not listed: [4] | [7] | [8] | [20]
inactive: all other assays above

Nc1c(Cl)cc([N+](=O)[O-])cc1Cl
active: [18] 95.3 µM
not listed: [4] | [5] | [16] | [19]
inactive: all other assays above
